The text below walks through data of PubChem BioAssay (NCATS).

The nature of assay [1]: AP1 Signaling Pathway (AID 357).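 Further: ME-180 reporter cells stimulated with EGF at its EC50 level; on the % scale 0 is the no-effect control and ±100 the full control effect.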 The method, boiled down: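 First, ME-180 AP-1-bla cells were cultured overnight at 37 °C in low-serum Opti-MEM. Next, titrated compounds with EC50 EGF were incubated 5 hours. Finally, CCF4 was added for 2.5 hours and the 460/530 nm ratio recorded.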
Assay [2] has as its target Cytochrome P450 1A2 (Homo sapiens) (UniProt P05177). Briefly: p450-cyp1a2 (AID 410; calls by dose curve;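 further: -100% = full effect of reference inhibitor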). The method, boiled down:
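Luminescent readout of luciferin formed from Luciferin-ME by human CYP1A2; data normalized against complete inhibition by 57 uM furafylline. Enzyme 20nM, substrate 100uM at Km, 100mM KPO4 buffer, 60 min reaction at room temperature.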

A short description of assay [3]: NFAT Signaling Pathway (AID 444).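 Further: carbachol stimulus at about its EC50 of 1 µM final; on the % scale 0 is the no-effect control and ±100 the full control effect.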 The note with it: Jurkat NFAT-bla M1, carbachol, beta-lactamase ratio, 5 h. Summed up:
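Jurkat cells carrying an NFAT-driven β-lactamase reporter and co-transfected muscarinic M1 receptor were treated with compound plus carbachol (1 uM final, an EC50 level) for 5 h at 37 °C. CCF4 loading followed for 1 h at RT; 460/530 nm ratio gave %activity.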

The nature of assay [4]: Stat Signaling Pathway (AID 446).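 Further: ME-180 cervical cancer cells given 40 pM IL-6 alongside compound; SIE-controlled beta-lactamase reporter measured as 460/530 nm FRET emission ratio; on the % scale 0 is the no-effect control and ±100 the full control effect.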 The method, boiled down: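 ME-180 cells carrying a SIE-driven beta-lactamase reporter are stimulated with 40 pM IL-6 for 5 h at 37C in the presence of compound. The 460/530 nm FRET substrate ratio is read after 2.5 h at RT. Data are normalised to 300 pM IL-6 and to 125 nM JAK inhibitor controls.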
The target in assay [5] is Glucocorticoid receptor (Homo sapiens) (UniProt P04150). Description: GR-GFP Redistribution (AID 450;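 active means compounds whose dose series gives a full or clear partial fitted curve of increased nuclear translocation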; further: potency means the concentration at half of the fitted maximal effect). The note with it: U2OS GR-GFP nuclear translocation, laser cytometry, 2 h.
Assay [6] has the same target. Briefly: GR-EFC Redistribution (AID 451; calls by dose curve; further: potency means the concentration at half of the fitted maximal effect). The conditions noted are these: CHO-K1 GR-EFC translocation, beta-gal luminescence, 2 h. The method, boiled down:
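CHO-K1 cells stably expressing nuclear-localized β-gal enzyme acceptor and GR fused C-terminally to the enzyme donor fragment; ligand-driven nuclear translocation restores β-gal by complementation. Compounds titrated up to 46 uM final, 2 h at 37 °C; luminescence read.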

The target of assay [7] is Mitogen-activated protein kinase 10 (Mus musculus) (UniProt Q61831). Briefly: JNK3 AlphaScreen Assay (AID 530).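 Further: kinase came from lysate of stimulated human HepG2 cells; signal reports phosphorylation of biotinylated GST-cJun 1-79 at Ser73 with 10 µM ATP; on the % scale 0 is the no-effect control and ±100 the full control effect.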 The method, boiled down:
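Inhibitors reduce antibody binding to phosphorylated biotin-cJun, lowering AlphaScreen luminescence. Lysates from HepG2 cells pre-activated by IL-1beta plus TNF-alpha supplied JNK3; compounds were titrated.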

In assay [8] the target is 3',5'-cyclic-AMP phosphodiesterase 4B (Homo sapiens) (UniProt Q07343). Description: qHTS Assay for Inhibitors of PDE-IV (AID 607; active means well fitted activation curve with a large enough effect in the main read-out, with a control signal flat, not every such curve was filed as active; further: % of control where 0% means no effect). Summed up:
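HEK293 ACTOne cells with CNG channel (1000/well), endogenous PDE4; membrane potential dye, compounds up to 22.9 uM final. Fluorescence Ex 535/Em 590; RO 20-1724 (100 uM final) as reference.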

A short description of assay [9]: qHTS Assay for Lipid Storage Modulators (AID 1519; calls by dose curve). The conditions noted are these: Drosophila S3 cells, BODIPY lipid droplet/cell ratio, laser cytometry, cells loaded with oleic acid. The method, boiled down:
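Cells seeded at 5,000 per well were treated with compounds over a concentration series and loaded with oleic acid (400 uM, as added). Lipid droplet fluorescence (488 nm excitation, 500-530 nm channel) was read by laser-scanning cytometry and normalized to 20 uM Triacsin C.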

Assay [10] has as its target Ubiquitin carboxyl-terminal hydrolase 1 (Homo sapiens) (UniProt O94782). Briefly: Inhibitors of USP1/UAF1: Pilot qHTS (AID 504865; active means well fitted inhibition curve with a large enough effect;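 further: rhodamine fluorescence freed from ubiquitin-rhodamine substrate followed over time; top concentration of the series differs between compounds; on the % scale 0 is the no-effect control and ±100 the full control effect; nearly all actives have a fitted effect of over 35% in size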). The method, boiled down: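 Kinetic fluorescence assay: 1nM USP1/UAF1, 15 min compound preincubation, then 150nM Ub-Rho; 480/540 nm.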
For assay [11], the target named is Luciferin 4-monooxygenase (Photinus pyralis) (UniProt P08659). Briefly: Biochemical firefly luciferase enzyme assay for NPC (AID 624030; active means well fitted inhibition curve with a large enough effect;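 further: purified P. pyralis luciferase at 10 nM with luciferin and ATP substrate; 0% = DMSO and -100% = full luciferase inhibition by PTC124 control; nearly all actives have a fitted effect of over 70% in size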). Summed up:
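Counter-screen for direct inhibition of the luciferase enzyme by approved-drug library compounds, run at 10 nM enzyme in 50 mM Tris acetate (final). Luminescence was read within 5 min of enzyme-buffer addition and normalized to PTC124 versus DMSO (0%).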

Assay [12] can be described thus: qHTS profiling for inhibitors of Plasmodium falciparum proliferation (AID 504749; active means well fitted inhibition curve with a large enough effect;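 further: 0% = DMSO vehicle and full inhibition = artemisinin control; nearly all actives have a fitted effect of over 60% in size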). The note with it: P. falciparum in erythrocytes, SYBR Green DNA, 72 h, at 12.8 µM (top of the series). The method, boiled down: (§1)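 Parasite proliferation within erythrocytes, 72 h exposure. Endpoint: SYBR Green I fluorescence after overnight lysis at room temperature. Controls: 0.29 uM artemisinin, DMSO.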

Another assay relates to 3D7. The description is as above. The note with it: P. falciparum in erythrocytes, SYBR Green DNA, 72 h; series mostly up to 28.7 µM. Summed up:
as §1

A further assay relates to C2A. The assay is described as above. The note with it: P. falciparum in erythrocytes, SYBR Green DNA, 72 h; series mostly up to 28.7 µM. Summed up: as §1
Another assay deals with CP211. The description is as above. The conditions noted are these: P. falciparum in erythrocytes, SYBR Green DNA, 72 h; series mostly up to 28.7 µM. Summed up: as §1
A further assay has as its system CP217. The assay is described as above. The conditions noted are these: P. falciparum in erythrocytes, SYBR Green DNA, 72 h; series mostly up to 28.7 µM. Summed up: as §1
A further assay has as its system CP252. Described as above. The note with it: P. falciparum in erythrocytes, SYBR Green DNA, 72 h; series mostly up to 12.8 µM. Summed up:
as §1

The subject of the next assay is CP262. The description is as above. The conditions noted are these: P. falciparum in erythrocytes, SYBR Green DNA, 72 h; series mostly up to 28.7 µM. The method, boiled down:
as §1

Another assay relates to CP286. Described as above. The conditions noted are these: P. falciparum in erythrocytes, SYBR Green DNA, 72 h; series mostly up to 28.7 µM. Summed up:
as §1

The next assay deals with ECU. The assay is described as above. The conditions noted are these: P. falciparum in erythrocytes, SYBR Green DNA, 72 h; series mostly up to 28.7 µM. Summed up:
as §1

The mark [13] stands for this setting: measured here: cell count channel max response.
Setting [14] is: measured here: lipid channel max response.

Values joined by “and” are separate entries in the source; they are usually repeats but may differ in a detail not shown here. Equal values may be shown once. Inconclusive results are not listed. Active and inactive are the calls of the source. Unless noted, the call rests on the fitted dose curve; in most records, active means well fitted curve in either direction with a large enough effect (not every such curve was filed as active); inconclusive means small, poorly fitted or top-dose-only effect, or another doubt; inactive means flat fitted curve, though single readings scatter.

Cytochrome P450 1A2 (Homo sapiens), sequence (P05177 whole entry, looked up): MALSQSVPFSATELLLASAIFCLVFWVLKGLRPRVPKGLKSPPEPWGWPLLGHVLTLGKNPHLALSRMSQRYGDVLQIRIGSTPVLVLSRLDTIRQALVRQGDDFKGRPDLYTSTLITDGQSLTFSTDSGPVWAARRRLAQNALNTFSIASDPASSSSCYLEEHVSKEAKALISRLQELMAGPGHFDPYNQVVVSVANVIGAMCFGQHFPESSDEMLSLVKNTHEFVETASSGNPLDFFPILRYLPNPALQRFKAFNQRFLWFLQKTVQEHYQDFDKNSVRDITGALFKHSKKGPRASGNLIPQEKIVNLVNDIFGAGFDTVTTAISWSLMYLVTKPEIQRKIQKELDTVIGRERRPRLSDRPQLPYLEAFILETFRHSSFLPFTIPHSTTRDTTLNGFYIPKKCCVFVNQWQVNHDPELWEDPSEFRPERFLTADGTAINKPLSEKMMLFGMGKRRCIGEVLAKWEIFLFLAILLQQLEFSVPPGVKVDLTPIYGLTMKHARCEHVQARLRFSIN
3',5'-cyclic-AMP phosphodiesterase 4B (Homo sapiens), sequence (Q07343 whole entry, looked up): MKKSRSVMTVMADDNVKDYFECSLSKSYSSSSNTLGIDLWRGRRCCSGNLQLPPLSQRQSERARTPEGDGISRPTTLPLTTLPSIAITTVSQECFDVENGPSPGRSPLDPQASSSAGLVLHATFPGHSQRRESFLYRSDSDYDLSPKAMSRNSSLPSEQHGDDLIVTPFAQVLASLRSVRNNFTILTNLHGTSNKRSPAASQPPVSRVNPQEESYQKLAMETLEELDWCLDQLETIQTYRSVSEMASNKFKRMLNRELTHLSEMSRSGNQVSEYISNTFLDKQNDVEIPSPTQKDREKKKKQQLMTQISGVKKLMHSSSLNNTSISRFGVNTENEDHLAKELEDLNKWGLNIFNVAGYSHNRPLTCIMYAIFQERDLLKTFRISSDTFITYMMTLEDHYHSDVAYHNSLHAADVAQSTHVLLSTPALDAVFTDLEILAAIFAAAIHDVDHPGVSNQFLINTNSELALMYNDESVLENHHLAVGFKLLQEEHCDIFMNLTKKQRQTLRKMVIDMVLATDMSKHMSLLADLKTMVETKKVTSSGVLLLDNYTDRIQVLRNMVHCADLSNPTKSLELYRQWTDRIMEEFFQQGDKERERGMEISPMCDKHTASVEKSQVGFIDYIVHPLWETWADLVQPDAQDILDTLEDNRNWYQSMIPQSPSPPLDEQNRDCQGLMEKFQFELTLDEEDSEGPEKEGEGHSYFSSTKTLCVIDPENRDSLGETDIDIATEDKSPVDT
Glucocorticoid receptor (Homo sapiens), sequence (P04150 whole entry, looked up): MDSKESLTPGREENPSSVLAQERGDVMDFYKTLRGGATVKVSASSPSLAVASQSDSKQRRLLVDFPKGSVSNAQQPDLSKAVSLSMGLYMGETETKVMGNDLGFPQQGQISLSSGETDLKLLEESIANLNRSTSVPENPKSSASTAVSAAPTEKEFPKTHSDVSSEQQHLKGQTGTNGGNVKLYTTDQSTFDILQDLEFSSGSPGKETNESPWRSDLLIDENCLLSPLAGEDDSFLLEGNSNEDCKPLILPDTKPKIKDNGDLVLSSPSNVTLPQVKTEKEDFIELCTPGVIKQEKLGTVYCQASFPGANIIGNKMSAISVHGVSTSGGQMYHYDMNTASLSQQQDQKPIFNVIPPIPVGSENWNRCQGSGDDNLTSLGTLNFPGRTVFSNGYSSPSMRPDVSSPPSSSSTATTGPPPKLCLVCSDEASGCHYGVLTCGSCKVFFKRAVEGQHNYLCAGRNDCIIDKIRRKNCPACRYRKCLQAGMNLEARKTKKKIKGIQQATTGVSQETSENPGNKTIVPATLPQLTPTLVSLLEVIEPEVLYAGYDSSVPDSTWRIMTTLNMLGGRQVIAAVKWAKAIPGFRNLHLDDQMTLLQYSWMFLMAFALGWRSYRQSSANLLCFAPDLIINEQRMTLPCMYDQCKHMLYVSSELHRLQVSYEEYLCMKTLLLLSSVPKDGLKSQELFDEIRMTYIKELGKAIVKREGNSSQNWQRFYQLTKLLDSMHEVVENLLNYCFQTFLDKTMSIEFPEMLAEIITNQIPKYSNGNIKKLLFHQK
Ubiquitin carboxyl-terminal hydrolase 1 (Homo sapiens), sequence (O94782 whole entry, looked up): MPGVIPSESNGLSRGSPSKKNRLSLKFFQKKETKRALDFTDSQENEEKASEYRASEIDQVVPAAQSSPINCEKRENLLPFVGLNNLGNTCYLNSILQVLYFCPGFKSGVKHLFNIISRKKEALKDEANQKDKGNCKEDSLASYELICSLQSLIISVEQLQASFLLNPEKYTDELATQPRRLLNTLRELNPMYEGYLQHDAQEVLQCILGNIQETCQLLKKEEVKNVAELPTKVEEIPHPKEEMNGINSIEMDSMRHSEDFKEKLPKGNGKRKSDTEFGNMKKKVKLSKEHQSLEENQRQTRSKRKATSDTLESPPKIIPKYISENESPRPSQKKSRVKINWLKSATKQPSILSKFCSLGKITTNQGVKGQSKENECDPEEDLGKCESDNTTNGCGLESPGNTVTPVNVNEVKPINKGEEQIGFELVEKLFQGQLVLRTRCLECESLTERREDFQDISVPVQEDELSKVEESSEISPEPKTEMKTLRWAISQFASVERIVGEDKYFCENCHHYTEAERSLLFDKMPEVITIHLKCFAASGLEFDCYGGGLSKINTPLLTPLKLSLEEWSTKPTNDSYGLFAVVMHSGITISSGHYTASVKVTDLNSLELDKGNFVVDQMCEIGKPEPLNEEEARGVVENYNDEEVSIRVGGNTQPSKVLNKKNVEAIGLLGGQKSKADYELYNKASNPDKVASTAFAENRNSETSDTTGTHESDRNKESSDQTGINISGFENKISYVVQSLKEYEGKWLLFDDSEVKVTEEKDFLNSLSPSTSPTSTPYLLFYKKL
Luciferin 4-monooxygenase (Photinus pyralis), sequence (P08659 whole entry, looked up): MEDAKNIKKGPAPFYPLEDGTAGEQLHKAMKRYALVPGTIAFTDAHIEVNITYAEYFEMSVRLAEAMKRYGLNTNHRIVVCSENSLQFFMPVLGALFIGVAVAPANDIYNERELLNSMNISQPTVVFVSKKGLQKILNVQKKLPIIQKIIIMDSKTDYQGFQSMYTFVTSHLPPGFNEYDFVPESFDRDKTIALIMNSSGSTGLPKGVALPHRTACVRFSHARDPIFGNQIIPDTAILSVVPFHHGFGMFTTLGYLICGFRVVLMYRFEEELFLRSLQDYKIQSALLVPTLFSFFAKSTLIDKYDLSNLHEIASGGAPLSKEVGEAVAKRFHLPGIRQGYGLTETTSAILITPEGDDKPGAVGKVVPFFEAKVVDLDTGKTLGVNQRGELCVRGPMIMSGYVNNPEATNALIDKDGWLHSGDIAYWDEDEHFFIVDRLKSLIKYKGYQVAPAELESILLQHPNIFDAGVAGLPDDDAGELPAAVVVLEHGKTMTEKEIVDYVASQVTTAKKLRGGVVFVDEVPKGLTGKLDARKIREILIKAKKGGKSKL

Consider `CN(C)C(=O)Oc1cc(OC(=O)N(C)C)cc([C@@H](O)CNC(C)(C)C)c1`, for which the compound was classed as inactive in assay [1], in [4] and in assay [7]. In addition, the Potency entry (in [2]; in assay [8]; in assay [10]; in assay [11]; with 3D7; with C2A) was “inactive” each time. The Potency result with CP211, in the assay on CP217, in the assay on CP252, with CP262, with CP286 and in the assay with ECU was “inactive” throughout. The activity change, negative = inhibition was -23.9% (inactive) in assay [3] (at 17.2 µM (top of the series)) and -0.844% (inactive) in assay [9] (at 25.7 µM (top of the series)). Also, the Potency in assay [5] and in [6] was > 20.6 µM (inactive) each time. Further, the max response was 2.58% in assay [9] (setting [13]) and 0.267% in assay [9] (setting [14]). In addition, the figures for the activity, negative = inhibition in assay [12] (parasite line A) and in assay [12] (parasite line B) were 1.47% (inactive) and -2.95% (inactive), respectively.

`c1csc(CN2CC3(CCNCC3)C2)n1`: the result in assay [1], in [4] and in [7] was inactive. The activity change, negative = inhibition is 5.76% (inactive) in [3] (at 7.69 µM (top of the series)) and 9.28% (inactive) in assay [9] (at 57.5 µM (top of the series)). For the same compound, the Potency in assay [6] was > 46 µM (inactive). Further, the Potency entry in assay [8] was “inactive”. Also, the results for the max response in assay [9] (setting [13]) and in assay [9] (setting [14]) were 10.7% and 24.8%, respectively.

Regarding `CC(C)NC(=O)N1CCC2(CCNCC2)CC1`, the outcome in assay [1] and in assay [7] was inactive. The Potency entry in assay [8] was “inactive”. Also, the activity change, negative = inhibition in assay [9] (at 57.5 µM (top of the series)) was 4% (inactive). The max response in assay [9] (setting [13]) was determined as 1.41%; in [9] (setting [14]) it was 7.12%.

`NC[C@H](O)c1ccc(O)cc1`: the call in [1], in assay [4] and in assay [7] was inactive. For the same compound, the Potency entry in [2], in [8] and in assay [10] was “inactive” throughout. Besides, the values for the activity change, negative = inhibition in assay [3] (at 17.2 µM (top of the series)), in [3] (at 38 µM (top of the series)) and in assay [9] (at 25.7 µM (top of the series)) were 6.46% (inactive), 10.8% (inactive) and -0.0033% (inactive), respectively. For the same compound, the max response is 1.62% in assay [9] (setting [13]) and 3.81% in assay [9] (setting [14]).

Consider `CNC[C@H](O)c1ccc(O)cc1`, for which the compound was classed as inactive in assay [1], in assay [4] and in assay [7]. The Potency result (in assay [2]; in [8]; in [10]; in [11]; in the assay with 3D7; in the assay on C2A) was “inactive” each time. Also, the Potency entry in the assay with CP211, with CP217, with CP252, in the assay with CP262, in the assay on CP286 and in the assay on ECU was “inactive” throughout. Besides, the values for the activity change, negative = inhibition in assay [3] (at 17.2 µM (top of the series)), in assay [3] (at 38 µM (top of the series)) and in assay [9] (at 25.7 µM (top of the series)) were -22.7% (inactive), 10.5% (inactive) and -0.0081% (inactive), respectively. The Potency in assay [5] is > 46 µM (inactive) and > 20.6 µM (inactive); in assay [6] it was > 46 µM (inactive) and > 20.6 µM (inactive). Moreover, the max response in assay [9] (setting [13]) was -14.8%; in [9] (setting [14]) it was -11.6%. In addition, the activity, negative = inhibition in [12] (parasite line A) is 3.3% (inactive); in assay [12] (parasite line B) it was 13.2% (inactive).

Take `O=C(Oc1ccccc1)N1CCC2(CC1)CCN(C(c1ccccc1)c1ccccc1)CC2`: the result in assay [1], in [4] and in assay [7] was inactive. The figures for the activity change, negative = inhibition in assay [3] (at 7.69 µM (top of the series)) and in [9] (at 57.5 µM (top of the series)) were -0.91% (inactive) and 4.05% (inactive), respectively. The Potency in assay [6] is > 46 µM (inactive). Besides, the max response was 5.73% in assay [9] (setting [13]) and 13.3% in assay [9] (setting [14]).

For `CN1[C@H]2CC(=O)C[C@@H]1[C@@H](O)C2`, the compound was classed as inactive in assay [1], in assay [4] and in assay [7]. Also, the Potency entry in [2], in assay [8] and in assay [10] was “inactive” each time. The activity change, negative = inhibition in assay [3] (at 17.2 µM (top of the series)) is -9.47% (inactive); in assay [9] (at 25.7 µM (top of the series)), -5.66% (inactive). Also, the Potency in assay [5] and in [6] was > 20.6 µM (inactive) in each case. In addition, the values for the max response in assay [9] (setting [13]) and in assay [9] (setting [14]) were -20.9% and -23.7%, respectively.
